Where “and” joins values, the source holds several entries; their conditions need not be identical. Identical values can stand only once. Among all 5,500 compounds or so, about 2,000 (36%) were called active. Inconclusive results (about 18%) are left out. Rule as the data show it: active = normalized growth mostly below about 0.91 (no sharp cut-off); inconclusive = no clear call, values can overlap the other calls; inactive = mostly above about 0.92. The list shows a part of the results.
Assay: chemical genetic growth profiling, strain panel (AID 1159580);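 also: tested at 20 µM; growth read once vehicle control cultures reached saturation at 30 °C; 1 = growth at the plate median or of vehicle wells; lower values mean less growth of the strain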
Conditions: growth OD
[1] = S. cerevisiae deletion strains, locus YAL013W, strain DEP1, active compounds read low
[2] = S. cerevisiae deletion strains, locus YAL040C, strain CLN3, active compounds read low
[3] = S. cerevisiae deletion strains, locus YBR021W, strain FUR4, active compounds read low
[4] = S. cerevisiae deletion strains, locus YBR229C, strain ROT2, active compounds read low
[5] = S. cerevisiae deletion strains, locus YCL029C, strain bik1, active compounds read low
[6] = S. cerevisiae deletion strains, locus YDL035C, strain GPR1, active compounds read low
[7] = S. cerevisiae deletion strains, locus YDL074C, strain BRE1, active compounds read low
[8] = S. cerevisiae deletion strains, locus YDL101C, strain DUN1, active compounds read low
[9] = S. cerevisiae deletion strains, locus YDL134C, strain PPH21, active compounds read low
[10] = S. cerevisiae deletion strains, locus YDL185W, strain tfp1, active compounds read low
[11] = S. cerevisiae deletion strains, locus YDL192W, strain arf1, active compounds read low
[12] = S. cerevisiae deletion strains, locus YDR101C, strain arx1, active compounds read low
[13] = S. cerevisiae deletion strains, locus YDR150W, strain NUM1, active compounds read low
[14] = S. cerevisiae deletion strains, locus YDR162C, strain NBP2, active compounds read low
[15] = S. cerevisiae deletion strains, locus YDR318W, strain mcm21, active compounds read low
[16] = S. cerevisiae deletion strains, locus YDR363W, strain ESC2, active compounds read low
[17] = S. cerevisiae deletion strains, locus YDR388W, active compounds read low
[18] = S. cerevisiae deletion strains, locus YDR502C, strain sam2, active compounds read low
[19] = S. cerevisiae deletion strains, locus YEL061C, strain CIN8, active compounds read low
[20] = S. cerevisiae deletion strains, locus YER002W, strain NOP16, active compounds read low
[21] = S. cerevisiae deletion strains, locus YER110C, active compounds read low
[22] = S. cerevisiae deletion strains, locus YER155C, strain BEM2, active compounds read low
[23] = S. cerevisiae deletion strains, locus YER167W, strain BCK2, active compounds read low
[24] = S. cerevisiae deletion strains, locus YGL078C, strain dbp3, active compounds read low
[25] = S. cerevisiae deletion strains, locus YGL086W, strain mad1, active compounds read low
[26] = S. cerevisiae deletion strains, locus YGL248W, strain PDE1, active compounds read low
[27] = S. cerevisiae deletion strains, locus YGR078C, strain PAC10, active compounds read low
[28] = S. cerevisiae deletion strains, locus YGR135W, strain pre9, active compounds read low
[29] = S. cerevisiae deletion strains, locus YGR229C, strain SMI1, active compounds read low
[30] = S. cerevisiae deletion strains, locus YGR252W, strain gcn5, active compounds read low
[31] = S. cerevisiae deletion strains, locus YHR030C, strain SLT2, active compounds read low
[32] = S. cerevisiae deletion strains, locus YHR079C, strain IRE1 (second series), active compounds read low
[33] = S. cerevisiae deletion strains, locus YHR094C, strain hxt1, active compounds read low
[34] = S. cerevisiae deletion strains, locus YHR129C, strain ARP1, active compounds read low
[35] = S. cerevisiae deletion strains, locus YHR200W, strain rpn10, active compounds read low
[36] = S. cerevisiae deletion strains, locus YIL066C, strain RNR3, active compounds read low
[37] = S. cerevisiae deletion strains, locus YIL073C, strain SPO22, active compounds read low
[38] = S. cerevisiae deletion strains, locus YIL125W, strain kgd1, active compounds read low
[39] = S. cerevisiae deletion strains, locus YIR030C, strain dcg1, active compounds read low
[40] = S. cerevisiae deletion strains, locus YJL095W, strain BCK1, active compounds read low
[41] = S. cerevisiae deletion strains, locus YJL134W, strain LCB3, active compounds read low
[42] = S. cerevisiae deletion strains, locus YJL168C, strain set2, active compounds read low
[43] = S. cerevisiae deletion strains, locus YJL187C, strain SWE1 (second series), active compounds read low
[44] = S. cerevisiae deletion strains, locus YJR043C, strain POL32, active compounds read low
[45] = S. cerevisiae deletion strains, locus YJR075W, strain HOC1, active compounds read low
[46] = S. cerevisiae deletion strains, locus YKL009W, strain mrt4, active compounds read low
[47] = S. cerevisiae deletion strains, locus YKL068W, active compounds read low
[48] = S. cerevisiae deletion strains, locus YKL085W, strain MDH1 (second series), active compounds read low
[49] = S. cerevisiae deletion strains, locus YKL085W, strain MDH1, active compounds read low
[50] = S. cerevisiae deletion strains, locus YKL190W, strain CNB1, active compounds read low
[51] = S. cerevisiae deletion strains, locus YKR001C, strain vps1, active compounds read low
[52] = S. cerevisiae deletion strains, locus YLR039C, strain RIC1, active compounds read low
[53] = S. cerevisiae deletion strains, locus YLR058C, strain SHM2, active compounds read low
[54] = S. cerevisiae deletion strains, locus YLR102C, strain apc9, active compounds read low
[55] = S. cerevisiae deletion strains, locus YLR262C, strain YPT6, active compounds read low
[56] = S. cerevisiae deletion strains, locus YLR268W, strain sec22, active compounds read low
[57] = S. cerevisiae deletion strains, locus YLR330W, strain CHS5, active compounds read low
[58] = S. cerevisiae deletion strains, locus YLR342W, strain FKS1 (second series), active compounds read low
[59] = S. cerevisiae deletion strains, locus YLR371W, strain rom2, active compounds read low
[60] = S. cerevisiae deletion strains, locus YLR418C, strain cdc73, active compounds read low
[61] = S. cerevisiae deletion strains, locus YML016C, strain PPZ1, active compounds read low
[62] = S. cerevisiae deletion strains, locus YML032C, strain rad52, active compounds read low
[63] = S. cerevisiae deletion strains, locus YML124C, strain tub3, active compounds read low
[64] = S. cerevisiae deletion strains, locus YMR078C, strain ctf18, active compounds read low
[65] = S. cerevisiae deletion strains, locus YMR223W, strain ubp8, active compounds read low
[66] = S. cerevisiae deletion strains, locus YMR263W, strain SAP30, active compounds read low
[67] = S. cerevisiae deletion strains, locus YMR307W, strain GAS1, active compounds read low
[68] = S. cerevisiae deletion strains, locus YNL067W, strain RPL9B, active compounds read low
[69] = S. cerevisiae deletion strains, locus YNL128W, strain TEP1, active compounds read low
[70] = S. cerevisiae deletion strains, locus YNL153C, strain GIM3, active compounds read low
[71] = S. cerevisiae deletion strains, locus YNL175C, strain NOP13, active compounds read low
[72] = S. cerevisiae deletion strains, locus YNL197C, strain WHI3, active compounds read low
[73] = S. cerevisiae deletion strains, locus YNL224C, strain SQS1, active compounds read low
[74] = S. cerevisiae deletion strains, locus YNL233W, strain BNI4, active compounds read low
[75] = S. cerevisiae deletion strains, locus YNL250W, strain rad50, active compounds read low
[76] = S. cerevisiae deletion strains, locus YNL271C, strain bni1, active compounds read low
[77] = S. cerevisiae deletion strains, locus YNL298W, strain CLA4, active compounds read low
[78] = S. cerevisiae deletion strains, locus YNL307C, strain MCK1, active compounds read low
[79] = S. cerevisiae deletion strains, locus YNL322C, strain KRE1, active compounds read low
[80] = S. cerevisiae deletion strains, locus YNR052C, strain pop2, active compounds read low
[81] = S. cerevisiae deletion strains, locus YOL006C, strain TOP1, active compounds read low
[82] = S. cerevisiae deletion strains, locus YOL012C, strain htz1
[83] = S. cerevisiae deletion strains, locus YOL147C, strain pex11, active compounds read low
[84] = S. cerevisiae deletion strains, locus YOR061W, strain CKA2, active compounds read low
[85] = S. cerevisiae deletion strains, locus YOR069W, strain VPS5, active compounds read low
[86] = S. cerevisiae deletion strains, locus YOR083W, strain WHI5 (second series), active compounds read low
[87] = S. cerevisiae deletion strains, locus YOR136W, strain idh2, active compounds read low
[88] = S. cerevisiae deletion strains, locus YOR144C, strain elg1, active compounds read low
[89] = S. cerevisiae deletion strains, locus YOR184W, strain ser1, active compounds read low
[90] = S. cerevisiae deletion strains, locus YOR316C, strain cot1, active compounds read low
[91] = S. cerevisiae deletion strains, locus YPL055C, strain LGE1, active compounds read low
[92] = S. cerevisiae deletion strains, locus YPL241C, strain CIN2, active compounds read low
[93] = S. cerevisiae deletion strains, locus YPR119W, strain clb2, active compounds read low
[94] = S. cerevisiae deletion strains, locus YPR141C, strain kar3, active compounds read low
[95] = S. cerevisiae deletion strains, locus YPR163C, strain tif3, active compounds read low
[96] = S. cerevisiae deletion strains, locus YPR167C, strain met16, active compounds read low
[97] = S. cerevisiae deletion strains, strain wtn01, active compounds read low
[98] = S. cerevisiae strains, strain wild type, active compounds read low

Measured: normalized growth

NC(N)=NC(=O)c1nc(Cl)c(N2CCCCCC2)nc1N
inactive: [1] 1.01 and 0.962 | [2] 1.09 | [3] 1.02 | [4] 1.01 | [5] 1.01 | [6] 1 | [7] 0.989 | [8] 1.02 | [9] 1.01 | [10] 1.02 | [11] 1.01 | [12] 1 | [13] 1.01 | [14] 1.03 | [15] 1.01 | [16] 0.986 | [17] 1.01 | [18] 1.01 | [19] 1.01 | [20] 1.02 | [21] 1 | [22] 1.01 | [23] 1 | [24] 1.02 | [25] 0.998 | [26] 1.01 | [27] 0.991 | [28] 0.995 | [29] 1.01 and 0.996 | [30] 0.853 | [31] 1.01 and 1.06 | [32] 1.02 | S. cerevisiae deletion strains, locus YHR079C, strain IRE1, active compounds read low 1.06 | [33] 1.01 | [34] 1 | [35] 1.02 | [36] 1.02 | [37] 1.08 | [38] 1.01 | [39] 1.02 | [40] 0.986 and 1.06 | [41] 1.01 | [42] 1.02 | [43] 1.02 | [44] 0.982 | S. cerevisiae deletion strains, locus YJR066W, strain TOR1, active compounds read low 1.02 | [45] 0.988 | [46] 0.999 | [47] 1.01 | [48] 1.01 | [49] 1.01 | [50] 1.01 | [51] 1.02 | [52] 1.14 | [53] 1.02 | [54] 1.01 | S. cerevisiae deletion strains, locus YLR113W, strain HOG1, active compounds read low 0.973 | [55] 1.16 | [56] 1.02 | [57] 1.02 | [58] 0.887 | [59] 1.03 | [60] 0.91 | [61] 1.01 | [62] 1.01 | [63] 1.01 | [64] 1.01 | [65] 0.999 | [66] 1.01 and 0.995 | [67] 0.88 | [68] 1 | [69] 1.02 | [70] 1.01 and 0.97 | [71] 1.03 | S. cerevisiae deletion strains, locus YNL183C, strain NPR1, active compounds read low 1.02 | [72] 1.07 | [73] 1.01 | [74] 1 | [75] 1.01 | [76] 1.02 | [77] 1 | [78] 0.989 | [79] 1.01 | [80] 1.02 | [81] 0.995 | [83] 1 | [84] 1.01 | [85] 1.01 | [86] 0.979 | [87] 1.02 | [88] 1.01 | [89] 1.02 | S. cerevisiae deletion strains, locus YOR231W, strain MKK1, active compounds read low 1.02 | [90] 1.01 | [91] 1.01 and 0.902 | [92] 1.01 | S. cerevisiae deletion strains, locus YPL256C, strain CLN2, active compounds read low 1.09 | [93] 1.01 | [94] 1.02 | [95] 1.02 | [96] 1.01 | [97] 1.01 | [98] 1.01
active: [82] 2.1 [resistant]

CN(C)c1nc(N)c(C(=O)N=C(N)N)nc1Cl
inactive: [1] 1.01 | [2] 1 | [3] 1.01 | [4] 1.01 | [5] 1.01 | [6] 1.03 | [7] 0.983 | [8] 1.01 | [9] 0.999 | [10] 1.01 | [11] 1.01 | [12] 1 | [13] 0.982 and 0.999 | [14] 0.985 | [15] 1.02 | [16] 1 | [17] 1 | [18] 0.983 | [19] 1.01 | [20] 1.01 | [21] 1.02 | [22] 1.01 | [23] 1.02 | [24] 0.989 | [25] 1.02 | [26] 1 | [27] 0.99 | [28] 0.967 | [29] 1 | [30] 1.02 | [31] 1.01 | [32] 1.01 | [33] 0.998 | [34] 1.01 | [35] 1 | [36] 1.02 | [37] 1.07 | [38] 1 | [39] 0.998 | [40] 0.997 | [41] 1 | [42] 1 | [43] 0.988 | [44] 1.03 | [45] 1.01 | [46] 1.06 | [47] 0.997 | [48] 1.01 | [49] 1.01 | [50] 1.01 | [51] 1.02 | [52] 1.06 | [53] 1.01 | [54] 1 | [55] 1.04 | [56] 0.988 | [57] 1.01 | [58] 1.07 | [59] 1.01 | [60] 0.925 | [61] 1 | [62] 1.03 | [63] 0.999 | [64] 1.01 | [65] 1.02 | [66] 0.988 | [67] 1.06 | [68] 0.986 | [69] 1.01 | [70] 0.999 and 0.967 | [71] 1.01 | [72] 1 | [73] 1.01 | [74] 0.989 | [75] 1.01 | [76] 1.01 | [77] 1.01 | [78] 1.02 | [79] 1.01 | [80] 1.02 | [81] 0.981 | [82] 1.37 | [83] 1.01 | [84] 1.01 | [85] 1.01 | [86] 1.01 | [87] 1 | [88] 1 | [89] 1.05 | [90] 1 | [91] 0.956 | [92] 0.999 | [93] 0.988 | [94] 0.999 | [95] 0.999 | [96] 1 | [97] 0.997 | [98] 1.01
